19 compounds from PubChem BioAssay (NCATS) can be followed below.

Inconclusive results are not listed. The source made the active and inactive calls. Unless noted, calls come from the whole dose curve; as a rule, active = well fitted curve in the direction sought with a large enough effect; inconclusive = small, poorly fitted or top-dose-only effect, or another doubt; inactive = no such curve, though single readings can be large; an effect the other way counts as inactive or inconclusive.

Test [1] in a line: qHTS Assay for Lipid Storage Modulators (AID 1519; calls by dose curve; for activity change, negative = inhibition: % is set by controls: 0 for no effect and ±100 for the full control effect). As to conditions: Drosophila S3 cells, BODIPY lipid droplet/cell ratio, laser cytometry, cells loaded with oleic acid. The procedure, abridged: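 Cells seeded at 5,000 per well were treated with compounds over a concentration series and loaded with oleic acid (400 uM, as added). Lipid droplet fluorescence (488 nm excitation, 500-530 nm channel) was read by laser-scanning cytometry and normalized to 20 uM Triacsin C.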
On the technique in general: In qHTS, concentration-response curves come from the screen itself.

The target in test [2] is alpha-glucosidase (Oryza sativa, rice) (UniProt Q653V4). In words: Counterscreen for Glucocerebrosidase Inhibitors: qHTS Assay for Rice alpha-Glucosidase at pH 5.0 (AID 997).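 Note: 0% = full activity with enzyme and -100% = basal without enzyme.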 As to conditions: rice alpha-glucosidase enzyme activity; series mostly up to 76.9 µM. The procedure, abridged:
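Endpoint fluorogenic assay at pH 5.0: compounds (0.7 nM to 77 uM) titrated against 4 nM rice enzyme and 400 uM 4-MU-alpha-glucoside for 20 min at room temperature; NaOH/glycine stop, read ex 365/em 440 nm, Hill-fitted AC50.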
(A counterscreen serves to expose hits that act by an unwanted route or on another target.)

Test [3] can be described thus: Validation of Assay for Modulators of Lamin A Splicing (AID 1459; active = well fitted curve in the direction sought with a large enough effect in the signal ratio; the % refers to the signal ratio;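 note: cells exposed to compound for two days before reading; 0% is about no effect; ratio rise marks activators and ratio drop marks inhibitors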). As to conditions: Lamin A splicing dual RFP/GFP fluorescence reporter; series mostly up to 9.22 µM. The procedure, abridged: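 Dual-reporter HeLa S3 line (lamin A-EGFP minigene, DsRed2) treated with compounds 48 hrs, 0.5% DMSO final. Endpoint: EGFP/DsRed2 total intensity ratio from laser-scanning microplate cytometry.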

In test [4] the target is DNA repair nuclease/redox regulator APEX1 (Homo sapiens) (UniProt P27695). In words: qHTS Validation Assay for Inhibitors of the Human Apurinic/apyrimidinic Endonuclease 1 (APE1) (AID 1705;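 note: TAMRA fluorescence gain over two minutes as APE1 cuts a quenched THF abasic duplex; % is set by controls: 0 for no effect and ±100 for the full control effect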). The following applies: purified APE1 endonuclease activity, fluorescence, titration; series mostly up to 57.1 µM. The procedure, abridged:
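Substrate: 50 nM final fluorophore/quencher THF-abasic duplex. Enzyme preincubated with compounds 15 min, RT. Progress derived from fluorescence difference, third minus first kinetic read.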

A short description of test [5]: Counterscreen for APE1 Inhibitors: Fluorescent Dye Displacement Validation Assay (AID 1707).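 Note: plate controls were ThO with dsDNA and no compound for no effect and ThO without dsDNA for full effect.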 As to conditions: fluorescent dye displacement from DNA; series mostly up to 57.1 µM. The procedure, abridged: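 Counterscreen flags promiscuous DNA binders: compounds displacing ThO from duplex DNA (abasic THF site, 50 nM) reduce 540 nm emission (480 nm excitation). ThO 250 nM final; Tris-HCl pH 7.5 with NaCl, MgCl2 and Tween-20.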

In test [6] the target is Endonuclease 4 (Escherichia coli (strain K12)) (UniProt P0A6C1). Description: Counterscreen for APE1 Inhibitors: qHTS Validation Assay for Inhibitors of Endonuclease IV (AID 1708). Note: % is set by controls: 0 for no effect and ±100 for the full control effect. As to conditions: E. coli endonuclease IV, DNA cleavage fluorescence; series mostly up to 57.1 µM. The procedure, abridged:
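Measured as reaction progress, the fluorescence gain between first and third kinetic reads after adding 50 nM TAMRA/BHQ-2 THF duplex to 2 nM enzyme preincubated 15 min with compound; 2 mM MgCl2, pH 7.5.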

A short description of test [7]: qHTS for differential inhibitors of proliferation of Plasmodium falciparum line 7G8 (AID 1815).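 Note: potency is the fitted concentration of half-maximal effect; parasite growth measured after three days of incubation.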 As to conditions: Plasmodium falciparum 7G8 proliferation inhibition; series mostly up to 28.7 µM.
Test [8] can be described thus: qHTS for differential inhibitors of proliferation of Plasmodium falciparum line GB4 (AID 1816).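 Note: potency is the fitted concentration of half-maximal effect; parasite growth measured after 72 h incubation.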 As to conditions: Potency: Plasmodium falciparum GB4 proliferation inhibition; series mostly up to 28.7 µM.
Test [9] can be described thus: qHTS for differential inhibitors of proliferation of Plasmodium falciparum line W2 (AID 1883).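 Note: potency is the fitted concentration of half-maximal effect; parasites grown with compound for 72 h before lysis and staining.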 As to conditions: Potency: Plasmodium falciparum W2 proliferation inhibition; series mostly up to 28.7 µM.
The nature of test [10]: qHTS for differential inhibitors of proliferation of Plasmodium falciparum line HB3 (AID 1886).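 Note: potency is the fitted concentration of half-maximal effect; parasites grown with compound for 72 h before SYBR Green readout.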 As to conditions: Potency: Plasmodium falciparum HB3 proliferation inhibition; series mostly up to 28.7 µM.
Test [11] addresses Ferritin light chain (Equus caballus) (UniProt P02791). Description: qHTS Validation Assay for Identification of Novel General Anesthetics (AID 2323). Note: % is set by controls: 0 for no effect and ±100 for the full control effect. As to conditions: horse apoferritin, anesthetic-site fluorescent probe displacement; series mostly up to 76.9 µM. The procedure, abridged:
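Normalized fluorescence response, scaled between free 1-AMA and 1-AMA/apoferritin complex, fitted to a four-parameter Hill equation for concentration-effect values. Binding mix: 10 uM horse-spleen apoferritin, 50% saturated 1-AMA in PBS; read 380/535 nm after 10 min.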

Test [12] concerns the target ATP-dependent DNA helicase Q1 (Homo sapiens) (UniProt P46063). Description: qHTS Validation Assay for Inhibitors of RecQ-Like Dna Helicase 1 (RECQ1) (AID 2353).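 Note: plate controls were DMSO vehicle for no effect and enzyme-free control for full effect.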 As to conditions: recombinant RECQ1 helicase DNA unwinding assay; series mostly up to 25.6 µM. Put shortly:
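RECQ1T1 50 nM; forked duplex (20 bp + 30-nt ss tails) 200 nM, ATP 2 mM final; pH 8.0, 2 mM MgCl2, 2.5 ug/ml poly(dI-dC); 15 min compound preincubation; discontinuous kinetic read over 2 h at RT.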

Test [13] in a line: qHTS Assay for Identification of Small Molecule Inducers of Hypoxia Response (AID 2120; active = well fitted curve in the direction sought with a large enough effect in the signal ratio, with a control signal flat, not every such curve was filed as active; the % refers to the signal ratio; note: 0% is about no effect). As to conditions: hypoxia response reporter cells, beta-lactamase ratio readout; series mostly up to 104 µM. The procedure, abridged: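 HRE-bla ME-180, 2500 cells/well, 0.5% dialyzed FBS medium; cpd titration, 17 h 37 degrees C; CCF4 2.5 h RT; Ex 405, Em 460/530 ratio -> %Activity, AC50.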

Test [14] can be described thus: qHTS for differential inhibitors of proliferation of Plasmodium falciparum line D10 (AID 1877).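 Note: parasites grown with compound for 72 h before DNA staining; plate controls were vehicle wells for no effect and reference inhibitor wells for full effect.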 The following applies: series mostly up to 28.7 µM.
Test [15] is described as follows: qHTS for differential inhibitors of proliferation of Plasmodium falciparum line Dd2 (AID 1882). Note: potency is the fitted concentration of half-maximal effect; nearly all actives have a fitted effect of over 65% in size. The following applies: Potency: Plasmodium falciparum Dd2 proliferation inhibition; series mostly up to 28.7 µM. The procedure, abridged:
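RBC culture, 0.3% parasitemia / 2.5% Hct final; cpd added by pin tool in DMSO; 72 h, 37 C, 5% CO2; lysis buffer + SYBR Green I, o/n RT dark; FI 485/535; norm. to artemisinin 0.29 uM and DMSO.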

The target of test [16] is RecQ-like DNA helicase BLM (Homo sapiens) (UniProt P54132). In words: qHTS Validation Assay for Inhibitors of Bloom's syndrome helicase (BLM) (AID 2364).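 Note: plate controls were DMSO vehicle for no effect and enzyme-free control for full effect.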 The following applies: BLM helicase DNA unwinding, fluorescence, in vitro; series mostly up to 57.1 µM. Put shortly: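 BLM 50 nM in 25 mM Tris-HCl pH 8.0, 5 mM NaCl, 2 mM MgCl2, 1 mM DTT, 0.01% Tween-20, 2.5 ug/ml poly(dI-dC); 15 min cpd preinc, RT. Start: 200 nM forked DNA + 2 mM ATP (final). TAMRA read, 2 reads 2 h apart.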

Where [17] appears, read: measured here: cell count channel max response.
The mark [18] stands for this setting: measured here: lipid channel max response.

Ferritin light chain (Equus caballus), sequence (P02791 2-175 limits assumed): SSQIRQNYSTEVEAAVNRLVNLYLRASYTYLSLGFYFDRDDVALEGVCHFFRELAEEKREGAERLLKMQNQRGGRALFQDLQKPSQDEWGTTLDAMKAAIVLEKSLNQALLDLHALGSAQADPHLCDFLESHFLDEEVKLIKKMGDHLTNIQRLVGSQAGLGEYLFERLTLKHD
ATP-dependent DNA helicase Q1 (Homo sapiens), sequence (P46063 whole entry, looked up): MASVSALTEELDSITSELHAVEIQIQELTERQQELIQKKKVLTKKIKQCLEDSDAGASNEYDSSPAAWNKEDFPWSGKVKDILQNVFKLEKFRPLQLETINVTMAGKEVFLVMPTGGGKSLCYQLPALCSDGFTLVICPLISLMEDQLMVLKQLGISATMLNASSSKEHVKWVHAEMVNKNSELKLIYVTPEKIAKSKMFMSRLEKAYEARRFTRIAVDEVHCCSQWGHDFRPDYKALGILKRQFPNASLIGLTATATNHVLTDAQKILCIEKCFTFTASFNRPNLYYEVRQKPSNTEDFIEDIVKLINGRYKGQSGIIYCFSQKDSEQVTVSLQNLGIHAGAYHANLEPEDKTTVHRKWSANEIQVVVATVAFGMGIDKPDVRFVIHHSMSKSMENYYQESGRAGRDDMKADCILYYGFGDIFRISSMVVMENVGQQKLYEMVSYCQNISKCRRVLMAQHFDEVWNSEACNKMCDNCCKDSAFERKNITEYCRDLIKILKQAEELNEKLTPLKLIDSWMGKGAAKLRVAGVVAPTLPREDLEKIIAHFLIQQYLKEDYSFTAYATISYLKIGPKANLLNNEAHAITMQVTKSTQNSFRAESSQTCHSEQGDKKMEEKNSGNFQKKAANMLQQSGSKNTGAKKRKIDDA
DNA repair nuclease/redox regulator APEX1 (Homo sapiens), sequence (P27695 whole entry, looked up): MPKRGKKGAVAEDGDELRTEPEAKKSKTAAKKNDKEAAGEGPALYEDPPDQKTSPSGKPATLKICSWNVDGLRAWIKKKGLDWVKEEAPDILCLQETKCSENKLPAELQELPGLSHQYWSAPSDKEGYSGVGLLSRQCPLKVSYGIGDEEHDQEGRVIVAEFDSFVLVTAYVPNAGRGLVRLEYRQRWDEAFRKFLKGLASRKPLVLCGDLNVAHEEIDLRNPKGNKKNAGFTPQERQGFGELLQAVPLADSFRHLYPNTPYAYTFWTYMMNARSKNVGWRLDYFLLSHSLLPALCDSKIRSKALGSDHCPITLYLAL
RecQ-like DNA helicase BLM (Homo sapiens), sequence (P54132 whole entry, looked up): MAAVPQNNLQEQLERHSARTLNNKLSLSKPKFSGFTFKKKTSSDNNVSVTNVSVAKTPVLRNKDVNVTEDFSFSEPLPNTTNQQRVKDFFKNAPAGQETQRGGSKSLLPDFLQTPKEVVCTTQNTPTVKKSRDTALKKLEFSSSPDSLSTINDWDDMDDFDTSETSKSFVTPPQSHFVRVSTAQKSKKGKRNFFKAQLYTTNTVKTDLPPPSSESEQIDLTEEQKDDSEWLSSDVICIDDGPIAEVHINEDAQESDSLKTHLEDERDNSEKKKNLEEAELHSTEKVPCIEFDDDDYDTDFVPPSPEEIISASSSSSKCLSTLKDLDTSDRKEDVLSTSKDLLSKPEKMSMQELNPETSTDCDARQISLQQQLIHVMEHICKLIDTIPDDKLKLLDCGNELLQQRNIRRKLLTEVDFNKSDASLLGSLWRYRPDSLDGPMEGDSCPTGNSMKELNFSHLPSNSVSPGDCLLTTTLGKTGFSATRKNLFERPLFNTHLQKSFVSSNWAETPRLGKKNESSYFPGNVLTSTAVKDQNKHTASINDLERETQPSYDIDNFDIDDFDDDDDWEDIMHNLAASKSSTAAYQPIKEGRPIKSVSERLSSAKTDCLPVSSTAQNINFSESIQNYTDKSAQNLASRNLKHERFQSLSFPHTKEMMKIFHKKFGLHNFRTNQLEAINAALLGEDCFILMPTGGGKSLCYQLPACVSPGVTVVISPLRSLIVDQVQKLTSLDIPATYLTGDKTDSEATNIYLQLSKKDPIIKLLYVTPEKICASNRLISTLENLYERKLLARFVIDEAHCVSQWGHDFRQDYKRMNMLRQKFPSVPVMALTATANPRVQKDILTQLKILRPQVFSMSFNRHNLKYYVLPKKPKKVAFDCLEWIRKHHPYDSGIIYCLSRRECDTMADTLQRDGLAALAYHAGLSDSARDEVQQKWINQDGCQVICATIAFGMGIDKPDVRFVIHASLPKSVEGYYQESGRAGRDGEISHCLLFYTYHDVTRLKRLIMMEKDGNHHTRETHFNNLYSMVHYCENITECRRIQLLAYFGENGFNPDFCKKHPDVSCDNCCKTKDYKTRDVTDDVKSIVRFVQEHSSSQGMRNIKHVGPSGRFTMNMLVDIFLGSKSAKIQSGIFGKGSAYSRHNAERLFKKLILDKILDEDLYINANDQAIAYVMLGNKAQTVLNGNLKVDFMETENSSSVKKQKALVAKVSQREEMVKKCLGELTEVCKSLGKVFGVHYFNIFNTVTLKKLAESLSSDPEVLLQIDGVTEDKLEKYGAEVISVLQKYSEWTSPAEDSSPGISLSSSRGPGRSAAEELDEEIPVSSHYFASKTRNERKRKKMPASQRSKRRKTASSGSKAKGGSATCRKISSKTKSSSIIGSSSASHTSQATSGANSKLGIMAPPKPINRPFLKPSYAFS

`O=C1NCCN1c1ncc([N+](=O)[O-])s1`: the activity change, negative = inhibition in test [1] (at 25.7 µM (top of the series)) is -0.923% (inactive). Further, the results for the max response in test [1] (setting [17]) and in [1] (setting [18]) were 0.859% and -3.74%, respectively.
For `Cc1cc(C)c(NC(=O)C[C@H](CC(=O)O)c2cccc3ccccc23)c(C(=O)N2CCC3(CCCC3)CC2)c1`, the compound was classed as inactive in test [2], in test [3], in test [4], in test [5], in test [6] and in test [11]. The outcome in [12] was inactive. In addition, the Potency in test [7] is 12.6 µM (active); in test [8], 11.2 µM (active); in test [9], 11.2 µM (active); in test [10] it was 14.1 µM (active).
For the compound `CC(=O)[C@H]1CC[C@H]2[C@@H]3C=CC4=CC(=O)CC[C@@]4(C)[C@H]3CC[C@]12C`, the activity change, negative = inhibition in [1] (at 25.7 µM (top of the series)) was -2.63% (inactive). Further, the max response in [1] (setting [17]) was -13.1%; in test [1] (setting [18]) it was -17%.
Regarding `COc1cc(S(C)=O)ccc1-c1nc2ncccc2[nH]1` (centres undefined), the activity change, negative = inhibition in test [1] (at 25.7 µM (top of the series)) is 0.171% (inactive). Besides, the max response in [1] (setting [17]) is -21.2%; in test [1] (setting [18]), -18.4%.
Consider `CC1CCC(NC(=O)N(CCCl)N=O)CC1` (centres undefined), for which, in test [1] (at 57.5 µM (top of the series)), the activity change, negative = inhibition was 0.815% (inactive). Besides, the max response was found to be 10.3% in test [1] (setting [17]) and 12.2% in test [1] (setting [18]).
For `CCCc1nc(C(C)(C)O)c(C(=O)OCc2oc(=O)oc2C)n1Cc1ccc(-c2ccccc2-c2nn[nH]n2)cc1`, in that order: 8.57% (inactive), 19.2% and 29.3%.
On to `CCCOc1cc(N)ccc1C(=O)OCCN(CC)CC`, for which the activity change, negative = inhibition in test [1] (at 25.7 µM (top of the series)) was -0.11% (inactive). The max response in [1] (setting [17]) was -10.4%; in test [1] (setting [18]), -6.99%.
For the compound `CN1C(=O)OC(C)(C)C1=O`, the activity change, negative = inhibition in test [1] (at 25.7 µM (top of the series)) was 0.553% (inactive). The max response in [1] (setting [17]) stood at 9.38%; in [1] (setting [18]), 10.6%.
As to `c1ccc2ccccc2c1`, the Potency entry in [13] was “inactive”.
On the same count and under the same terms, under `Oc1cccc(O)c1O` stands “inactive”.
On the same count and under the same terms, under `CC1=CC(=O)NS(=O)(=O)O1` stands “inactive”; under `CC/C=C\C/C=C\C/C=C\CCCCCCCC(=O)O`, “inactive”.
On to `CCOC(C)OCC`, for which the Potency entry in [13] was “inactive”.
As to `CCCCO`, in test [13], the Potency result was “inactive”.
On the same count and under the same terms, then `CO`, with “inactive”; and `C/C=C/C=C/C(=O)O`, with “inactive”.
As to `OCl`, the Potency result in test [13] is “inactive”.
Turning to `OCC(O)CO`, the Potency result in test [13] is “inactive”.
On to `C[C@@](Cc1ccc(O)c(O)c1)(NN)C(=O)O`, for which the result in test [2], in test [4], in test [5], in [6], in test [14] and in test [11] was inactive. Further, the result in [12] and in test [16] was inactive. In [1] (at 57.5 µM (top of the series)), the activity change, negative = inhibition was -0.657% (inactive). Besides, the max response in test [1] (setting [17]) was -17.5%; in test [1] (setting [18]), -16%. In addition, the Potency in test [15] is 10 µM (active).
